Experimental data published in the supplement of paper PMC9844399.
Structures can show the parent of a compound that is named as a salt.

These compounds were tested on HeLa (assay: nuclear count per well, robust Z-score vs DMSO; higher = more cells (less toxicity)). Conditions: 10 µM; 6 h.
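Also: Hoechst-stained nuclei counted by automated confocal imaging of four fields per well in 384-well plates, with the robust Z-score based on the per-plate DMSO median and robust SD.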

Row | Compound | nuclear count per well
1 | OC[C@H]1O[C@@H](n2cnc3c2N=CNC[C@H]3O)C[C@@H]1O [Pentostatin] | 0.586
2 | CN(C)CCOC(=O)C(c1ccccc1)C1(O)CCCC1 (centres undefined) [Cyclopentolate] | 0.953
3 | CN(C)CCOC(c1ccccc1)c1ccccc1 | -1.81
4 | C[C@H](CCC(=O)O)[C@H]1CC[C@H]2[C@@H]3[C@H](O)C[C@@H]4C[C@H](O)CC[C@]4(C)[C@H]3C[C@H](O)[C@]12C [Cholic acid] | 0.709
5 | CC(Oc1ccc(O)cc1)(P(=O)(O)O)P(=O)(O)O | 0.32
6 | CN(C)CCC(c1ccc(Cl)cc1)c1ccccn1 (centres undefined) [Chlorpheniramine Maleate] | 0.425
7 | CCNC(=O)CCC/C=C\C[C@@H]1[C@@H](/C=C/[C@@H](O)CCc2ccccc2)[C@H](O)C[C@@H]1O [Bimatoprost] | -0.229
8 | CC(/C=C/C(=O)NO)=C\[C@@H](C)C(=O)c1ccc(N(C)C)cc1 [Trichostatin-A] | -2.22
9 | C=C1/C(=C\C=C2/CCC[C@]3(C)[C@@H]([C@H](C)CCCC(C)(C)O)CC[C@@H]23)C[C@@H](O)C[C@@H]1O [1?,25-Dihydroxyvitamin D3] | 0.361
10 | COc1ccc(O)cc1 [Mequinol] | 0.211
11 | CC(C)[C@H](N)C(=O)OCC(CO)OCn1cnc2c(=O)nc(N)[nH]c21 (some centres undefined) | -0.387
12 | CCCNC(=O)NS(=O)(=O)c1ccc(Cl)cc1 [Chlorpropamide] | -0.00913
13 | CC/C(=C(\c1ccccc1)c1ccc(OCCN(C)C)cc1)c1ccccc1 [Tamoxifen citrate] | -0.415
14 | CCN(CC)CCNC(=O)c1c(C)[nH]c(/C=C2\C(=O)Nc3ccc(F)cc32)c1C [Sunitinib malate] | -0.388
